Hit rate of the full screen: of about 350,000 compounds, about 9,900 (2.8%) were called active. Inconclusive results (about 15%) are left out. Calls follow the shape of the dose curve; as a rule, active = well fitted activation curve with a large enough effect; inconclusive = small, poorly fitted or top-dose-only effect; inactive = no such curve, though single readings can be large or run the other way. What follows is part of a selection rich in actives, with near analogues and random picks from the rest. A call without a number means that no potency is given here.
Potency is read from the fitted curve at half-maximal effect.

The assay is described as follows: A quantitative high throughput screen for small molecules that induce DNA re-replication in MCF 10a normal breast cells. Also: nearly all actives have a fitted effect of over 50% in size. Conditions: MCF 10A DNA re-replication, Hoechst nuclear intensity, 48 h; series mostly up to 46.1 µM.
For `CC[C@]12c3[nH]c4ccc(Cl)cc4c3CCN1C(=O)[C@@H](CC(=O)NCCCOC)C[C@@H]2C(=O)N1CCN(C(=O)C2CC2)CC1`, the Potency result is “inactive”. The value for `O=C(COC(=O)c1cc(S(=O)(=O)N2CCOCC2)ccc1F)NC1CC1` was “inactive”; that for `Cc1cccn2c(=O)c3cc(C#N)c(=O)n(CCCN4CCOCC4)c3nc12` was 18.4 µM (active); that for `Cc1ccc(NC(=O)CC(=O)Nc2ccc(C)cc2)cc1` was “inactive”.

Take `O=C(CN1C(=O)NC2(CCOc3ccccc32)C1=O)Nc1cccc([N+](=O)[O-])c1` (stereo not drawn): the Potency entry is “inactive”. Turning to `Cc1cccc(NS(=O)(=O)c2ccc(C)c(C(=O)NCc3cccnc3)c2)c1`, the Potency entry is “inactive”. Take `Cc1ccc2nc3c(cc(C(=O)NCCc4ccccc4)c(=N)n3CC3CCCO3)c(=O)n2c1` (stereo not drawn): the Potency is 6.51 µM (active). On to `COc1cc(/C=C/C(=O)OCC(=O)c2ccccc2)cc(OC)c1OC`, for which the Potency result is “inactive”.

Consider `COC[C@@H]1NS(=O)(=O)c2ccc(Br)cc2O[C@H]1c1ccccc1`, for which the Potency entry is “inactive”. The value for `Cc1ccc(NS(=O)(=O)c2ccc(C)c(NC(=O)COc3ccc4ccccc4c3)c2)c(C)c1` was “inactive”.

As to `CCOC(=O)N1CCN(CCC(=O)Nc2cc(OC)ccc2OC)CC1`, the Potency entry is “inactive”. In the case of `COc1ccc(NC(=O)/C(N=Nc2cccc(S(=O)(=O)Nc3ccc(SC(F)F)cc3)c2)=C(\C)O)cc1`, the Potency result is “inactive”. Take `CSc1c(SCc2ccccc2)cnn(Cc2ccccc2)c1=O`: the Potency is 18.4 µM (active).

As to `O=C(/C=C/c1ccccc1)N/C(=C/c1ccccc1)C(=O)Nc1ccccc1O`, the Potency entry is “inactive”. Take `C=CC[C@H](CC(=O)OC(C)(C)C)C(=O)OC[C@H]1CCCN1C(=O)[C@H](CC=C)CC(=O)N(CCO)Cc1ccccc1`: the Potency result was “inactive”.

As for `COc1cc(/C=N/NC(=O)c2ccccc2)ccc1OS(=O)(=O)c1ccccc1`, the Potency entry was “inactive”. Turning to `Nc1ncnc2c1cnn2C1CC(O)C(CO)O1` (stereo not drawn), the Potency result is “inactive”.

For the compound `CCCN(CC1CC1)C(=O)COC(=O)c1ccc(C)cc1O`, the Potency entry is “inactive”. Turning to `COc1ccc(Cc2nc3ccc(C(=O)NCC4CCOCC4)cc3o2)cc1OC`, the Potency entry is “inactive”.

In the case of `O=C(C1CC(=O)N(C2CCCC2)C1)N1CCN(c2cccc(C(F)(F)F)c2)CC1` (stereo not drawn), the Potency entry is “inactive”. As for `Cc1ccc(N(CC(=O)Nc2cccc(N(C)S(C)(=O)=O)c2)S(C)(=O)=O)cc1`, the Potency entry was “inactive”. For the compound `O=C(COC(=O)c1ccncc1)Nc1ccc2c(c1)OCO2`, the Potency result is “inactive”.

For `COc1cc(OC)cc(C(=O)NC(C(=O)N2CCC2)C(C)C)c1` (stereo not drawn), the Potency entry is “inactive”. `Cc1cc(NC(=O)COc2ccc(Cl)cc2Cl)n(CCC#N)n1`: the Potency result is “inactive”.

`O=C(NCc1ccncc1)C(=O)NCC1OCCN1S(=O)(=O)c1ccc(Br)cc1` (stereo not drawn): the Potency was 18.4 µM (active). The value for `COc1ccccc1-c1nc(C#N)c(N2CCC(C(N)=O)CC2)o1` was “inactive”; that for `CN(C)c1ccc(CSc2ccccc2)cc1` was “inactive”. On to `CN(Cc1cccs1)C(=O)CN1C(=O)c2ccccc2S1(=O)=O`, for which the Potency result is “inactive”. Turning to `CC(C)=C(NC(=O)c1ccccc1)C(=O)N/N=C(\C)c1ccccc1O`, the Potency result was “inactive”. On to `Cc1[nH][nH]c(=O)c1N=Nc1ccccc1`, for which the Potency result was “inactive”.

Consider `O=C(OCCN1C(=O)c2ccccc2C1=O)[C@@H]1CC(O)CN1S(=O)(=O)c1ccccc1[N+](=O)[O-]` (stereo partly drawn), for which the Potency entry was “inactive”. Consider `O=C(NCCC1CCCCN1S(=O)(=O)c1cccs1)C(=O)Nc1ccc(F)cc1F` (stereo not drawn), for which the Potency was 11.6 µM (active). As for `Cc1ccc(SC(CC(=O)c2ccc(C(C)(C)C)cc2)C(=O)O)cc1` (stereo not drawn), the Potency is 7.31 µM (active). Take `Cc1ccc(C)c(OCC(=O)NNC(=O)C2CCC2)c1`: the Potency entry is “inactive”. Turning to `Nn1c(SCC(=O)Nc2nccs2)nnc1-c1ccco1`, the Potency entry is “inactive”. `CC(=O)Nc1ccc(NC(=O)C(C)OC(=O)c2ccccc2C(=O)c2ccc(Cl)c([N+](=O)[O-])c2)cc1` (stereo not drawn): the Potency was 16.4 µM (active). On to `COc1ccc(-c2csc3ncnc(N4CCN(S(=O)(=O)c5cccc(F)c5)CC4)c23)cc1`, for which the Potency entry was “inactive”. As for `COc1ccc(/C=C2\N=C3CCCN3C2=O)cc1`, the Potency result is “inactive”. Take `Cc1noc(C)c1NC(=O)Nc1cccc2c1O[C@H](CN(C)S(=O)(=O)c1c(C)noc1C)[C@@H](C)CN([C@H](C)CO)C2=O`: the Potency result is “inactive”. In the case of `CN1C(c2ccc(F)cc2)=CS/C1=C(/C#N)c1nnc2n1-c1ccccc1SC2`, the Potency entry is “inactive”. For `CCOC(=O)N1CCN(C(=O)C2CCN(c3ncnc4c3sc3cccc(F)c34)CC2)CC1` the value was “inactive”. For `O=C1NC[C@@H](c2ccccc2)OC(=O)[C@H](Cc2ccc(F)cc2)CC/C=C/C[C@H]1CC(=O)N(CCO)Cc1ccccc1` the value was 18.4 µM (active). Consider `COc1ccc(-c2nc3c(s2)CCc2onc(-c4ccc(OC)cc4)c2-3)cc1`, for which the Potency was 4.11 µM (active). `CC(=O)NC1=NN(C(C)=O)C(C)(c2ccc(Cl)s2)S1` (stereo not drawn): the Potency is 8.2 µM (active). For `O=C(CSc1nccn1-c1cccc(F)c1)NC1CCCC1` the value was “inactive”; for `Cc1cccc(CS(=O)(=O)c2ncc(Cl)c(C(=O)Nc3ccc(F)cc3)n2)c1`, “inactive”; for `Cc1nc2ccc(NC(=O)C3CCCCC3)cc2s1`, “inactive”. For the compound `Cc1ccc(C(=O)OCC(=O)NCc2cc(C)c(O)c(C)c2)cc1S(=O)(=O)N1CCCCC1`, the Potency entry is “inactive”.

For `COc1ccc(NS(=O)(=O)c2cc(NC(=O)c3ccc(S(=O)(=O)N(C)C)cc3)ccc2N2CCOCC2)cc1`, the Potency result was “inactive”.

As to `C/C(=N\Nc1ccc(Cl)nn1)c1ccccc1O`, the Potency entry was “inactive”.

Regarding `OCc1ccc(-c2ccccc2)c(-c2ccccc2)c1`, the Potency is 23.1 µM (active).

With `CCC(Cc1ccccc1)NC(=O)C1CCCCC1` (stereo not drawn), the Potency was 0.651 µM (active).

In the case of `Cc1ccc(C(=O)NCCN2CCOCC2)cc1C`, the Potency result is “inactive”. For the compound `Cc1ccc(NC(=O)C2CC(=O)N(c3ccc4c(c3)OCCO4)C2)cc1S(=O)(=O)N1CCCCCC1` (stereo not drawn), the Potency entry was “inactive”. For `COCCCNC(=O)CC1C[C@H](C(=O)N2CCCCC2)[C@@]2(CCc3ccccc3)c3[nH]c4ccccc4c3CCN2C1=O` (stereo partly drawn) the value was “inactive”; for `CCCC(O)(CCC)C(=O)NN(C(=O)CCl)c1cccc(C)c1`, 14.6 µM (active). Take `COC(=O)c1c(NC(=O)c2cccs2)sc2c1CCCC2`: the Potency result is “inactive”. In the case of `CCCCC[C@@H]1C=C(C(=O)O)[C@H](c2ccc(C#N)cc2)N1S(=O)(=O)c1ccc(C)cc1`, the Potency result is “inactive”. For the compound `CCOC(=O)N1CCN(C(=O)c2ccc(S(=O)(=O)Nc3cccc(C(F)(F)F)c3)cc2)CC1`, the Potency entry is “inactive”. As to `Cc1ccc(Cc2nc(-c3cccc(C)c3)no2)cc1`, the Potency entry was “inactive”. Regarding `N#Cc1ccc(CN2CCN(CC(=O)Nc3ccccc3C(=O)NC3CC3)CC2)cc1`, the Potency result was “inactive”. `CCOc1ccc(N2C(=O)CC(N(O)c3ccccc3)C2=O)cc1` (stereo not drawn): the Potency result was “inactive”. For `O=C(CN1C(=O)NC2(CCCCCC2)C1=O)Nc1ccc([N+](=O)[O-])cc1` the value was “inactive”.

(Values after PubChem BioAssay AID624296 (National Center for Advancing Translational Sciences (NCATS), 2012).)
